Laboratory results from the supplement of paper PMC10338343.
± gives the standard deviation.

The sequences below were run on MILI (PIWIL2) piRISC loaded with piRNA #1 (26 nt) (assay: pre-steady-state target cleavage rate (min^-1); guide: piRNA #1 5'p-UGAGGUAGUAGGUUGUAUAGUAUCCA; MIWI and MILI are mouse PIWI proteins and EfPiwi is from a freshwater sponge; tags in brackets are library labels; higher = faster piRNA-guided slicing of the target). Conditions: auxiliary factor: 500 nM mouse GTSF1.
Description: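 Cleave-'n-Seq: a library of target RNAs (target site embedded in constant flanks, ACAGCATTCCGCGTTAGTGATATCCG... 5' flank; DNA-blocked outside the site) at 0.1 nM was incubated with 1 nM active mouse MILI or MIWI piRISC (synthetic 5'-monophosphorylated piRNA guide) with or without 500 nM mouse GTSF1 at 33 °C for 1 min to 16 h. Uncleaved targets were sequenced and normalised to non-target controls, and the pooled three trials were fitted to a burst-and-steady-state model to give the pre-steady-state cleavage rate (min^-1; k3 is constrained to at most 1e-4). Sequence is the target site only; target names encode pairing extent (gX:gY) and contiguous / 1-mismatch / 2-mismatch / bulge geometry. Fits with R² ≤ 0 are excluded.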

Sequence	pre-steady-state target cleavage rate
GGAGACCAUACUAUACACCUACUACCUCA	0.0288 ± 0.0078
GGAGACCUAUGAAUACAACCUACUACCACA	0.00626 ± 0.0028
GGAGACCUAUGUAUACAUCCUACUACGUCA	0.0275 ± 0.0061
GGAGACCUAUCUAUACCACCUACUACCUCA	0.095 ± 0.017
GGAGUGGAUUCUAUACAACCUACUACGUCA	0.0598 ± 0.0076
GGAGACCUAUGAAAACAAGCUACUACCUCA	0.00917 ± 0.0021
GGAGACCUAUGAUUACAACCUACUACCUUCA	0.00664 ± 0.0022
GGAGACCUUACUAUACAACCUAUUACCUCA	0.226 ± 0.019
GGAGACCUAACUAUACAACCUACCACCUCA	0.0488 ± 0.014
GGAGACGAUACUAUACUAGCUACUACCUCA	0.198 ± 0.011
GGAGACCUAACUAAACAACCUACUAGCUCA	0.0613 ± 0.018
GGAGUCGAUACUAUACAACCUACUACCUCA	0.18 ± 0.013
GGAGAGGAUACAAUACAACCUACUACCUCA	0.172 ± 0.012
GGAGACCUAUGAUAUGUUGCUACUCCCUCA	< 0.0001
GGAGUGGUUUCUAUACAACCUACUACCUCA	0.148 ± 0.0079
GGAGACCUAUGAUAUGAAACCUACUACCUCA	0.00314 ± 0.0026
GGAGACCUAUGUAUACAACCUACAAGCUCA	0.0033 ± 0.0026
GGAGAGGAUACUAUACAACCUACUACCUAA	0.125 ± 0.011
GGAGAGGAUAGUUUACAACCUACUACCUCA	0.0583 ± 0.0089
GGAGAGGAUACUAUACUACGUACUACCUCA	0.0192 ± 0.0028

Sequence	pre-steady-state target cleavage rate
GGAGACCAUACUAUACAACCUAUACCUCA	0.016 ± 0.0051
GGAGACCUUACUUUACAAGCUACUACCUCA	0.232 ± 0.013
GGAGACCAUACUAUACAACCUCUACCUCA	0.00997 ± 0.0029
GGAGACCUAUGAACACAACCUACUACCUCA	0.0162 ± 0.0041
GGAGACCUAUGAUAACAUCCUACAACCUCA	0.00633 ± 0.0025
GGAGUGGAUACUAUACAACGUACUAGCUCA	0.0104 ± 0.0027
GGAGACCUAAUAUACAACCUACUACCUCA	0.0727 ± 0.014
GGAGACCUCACUAUACAACCUACUACCUCA	0.252 ± 0.029
GGAGACCAUACAAUACAACCUACUACCUGA	0.12 ± 0.019
GGAGACCUAACUAUACAACCUACUUGCUCA	0.18 ± 0.062
GGAGACGAUACUACACAACCUACUACCUCA	0.203 ± 0.019
GGAGACCUAUGAUAACAACGUACUACCUCA	0.00353 ± 0.0022
GGAGUGGAUACUAUACAACCUACUCACCUCA	0.166 ± 0.02
GGAGAGGAUACAAUACUACCUACUACCUCA	0.154 ± 0.013
GGAGACCAUACUAUAAAACCUACUACCUCA	0.2 ± 0.016
GGAGUGGAUACUAUACAAGCUACUACGUCA	0.0651 ± 0.013
GGAGACCUAACUAUACAACCUACUACCUGA	0.108 ± 0.03
GGAGACGAUACUAUACAUCCUACUACCUGA	0.237 ± 0.031
GGAGUGGAUACAAUACAACCUACUACCUCA	0.174 ± 0.0095
GGAGACCUAUGUAUACAACUUACUACCUCA	0.0134 ± 0.0024
